Activity calls are given as the source filed them. Unless noted, how the calls were made is not given here.
Experiments:
[1] = resazurin metabolic signal in HepG2 cells – cell-based, resazurin fluorescence, 24 h, PK04 Diversity Set, profiling panel (AID 1172); settings: HepG2 viability, higher = more signal
[2] = budding yeast growth changes without added modifier – OD600, strain BY4716, 24 h, basal condition, primary screen (AID 1173); settings: S. cerevisiae BY4716 growth, OD600, 24 h; higher = more signal, called active from +8 up or from −8 down
[3] = viability profiling in MM1S myeloma cells – cell-based, resazurin fluorescence, basal, 24 h, PK04 Diversity Set, profiling panel (AID 1174); settings: higher = more signal, called active from +8 up or from −8 down;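 further: MM1S multiple myeloma cell line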
[4] = molecular target: Dihydroorotate dehydrogenase (quinone), mitochondrial (Plasmodium falciparum (isolate 3D7)) (UniProt Q08210); assay: inhibition of P. falciparum DHODH – biochemical, C-terminal His tag, absorbance 600 nm, primary screen (AID 1175); settings: PfDHODH enzyme, DCIP absorbance 600 nm; higher = more signal, called active from +8 up or from −8 down;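 further: recombinant parasite enzyme with a five histidine tag at its C terminus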
[5] = inhibition of PAO1 biofilm formation – strain PAO1, LB-PBS medium, absorbance 600 nm, primary screen (AID 1176); settings: P. aeruginosa PAO1 growth/biofilm, A600, 12 h; higher = more signal
[6] = growth modulation of vineyard yeast isolate – strain RM11-1a, OD600, basal, 24 h, primary screen (AID 1177);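 further: cultures grown under basal conditions with no added stressor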; settings: S. cerevisiae RM11-1a growth, OD600, 24 h; higher = more signal, called active from +8 up or from −8 down
[7] = growth of efflux-deficient E. coli DRC39 – strain DRC39, OD650, 24 h, E. coli filamentation inducers, primary screen (AID 1178);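 further: growth measured as culture turbidity by optical density at 650 nm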; settings: E. coli DRC39 acrAB, higher = more signal, called active from +8 up or from −8 down
[8] = growth of efflux-deficient E. coli DRC39 – strain DRC39, OD650, 48 h, E. coli filamentation inducers, primary screen (AID 1179);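 further: screen aims at cell division blockers that make cells filament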; settings: E. coli DRC39 delta-acrAB growth, higher = more signal, called active from +8 up or from −8 down
[9] = viability profiling in RPMI8226 myeloma cells – cell-based, resazurin fluorescence, basal, 24 h, PK04 Diversity Set, profiling panel (AID 1180); settings: higher = more signal;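 further: RPMI8826 multiple myeloma cell line at 5000 cells per well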
[10] = molecular target: E3 ubiquitin-protein ligase XIAP (Homo sapiens) (UniProt P98170); assay: small molecules binding XIAP protein – biophysical, small-molecule microarray, fluorescence 635 nm, primary screen (AID 1181); settings: higher = more signal;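 further: score merges 667 nm emission and signal to noise over triplicate slides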
[11] = tested on: XIP peptide (Xip251-270) binding; assay: XIP fragment 251-270 binding compounds – biochemical, small-molecule microarray, fluorescence 635/667 nm, 0.1 µg/mL protein, primary screen (AID 1182); settings: fluorescent protein binding, 635 nm, higher = more signal, called active from +8 up or from −8 down
XIP peptide (Xip251-270) = assay: compounds binding XIP fragment 251-270 – biochemical, small-molecule microarray, fluorescence 635/667 nm, 0.5 µg/mL protein, primary screen (AID 1183); settings: fluorescence 635 nm, higher = more signal
[12] = blood-stage malaria parasite viability loss – strain 3D7, DAPI fluorescence, 100 nL, primary screen (AID 1184);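 further: parasites grown inside human red blood cells in medium with human serum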; settings: P. falciparum 3D7 growth, 3 d, higher = more signal
[13] = molecular target: Homeobox protein Hox-A13 (Mus musculus) (UniProt Q62424); assay: disruptors of Hoxa13 oligonucleotide interaction – biochemical, fluorescence polarization, labeled oligonucleotide, primary screen (AID 1185); settings: Hoxa13:DNA binding, 15 min, higher = more signal, called active from +8 up or from −8 down
[14] = blockers of DNA damage checkpoint Chk1 activation – imaging, HeLa, hydroxyurea, phospho-Chk1 antibody, percent positive cells, primary screen (AID 1186); settings: hydroxyurea-induced phospho-Chk1 immunofluorescence imaging, higher = more signal
[15] = blockers of DNA damage checkpoint Chk1 activation – imaging, HeLa, hydroxyurea, phospho-Chk1 nuclear intensity, primary screen (AID 1187); settings: hydroxyurea-induced phospho-Chk1 immunofluorescence imaging, higher = more signal

Dihydroorotate dehydrogenase (quinone), mitochondrial (Plasmodium falciparum (isolate 3D7)), sequence (Q08210 whole entry, looked up): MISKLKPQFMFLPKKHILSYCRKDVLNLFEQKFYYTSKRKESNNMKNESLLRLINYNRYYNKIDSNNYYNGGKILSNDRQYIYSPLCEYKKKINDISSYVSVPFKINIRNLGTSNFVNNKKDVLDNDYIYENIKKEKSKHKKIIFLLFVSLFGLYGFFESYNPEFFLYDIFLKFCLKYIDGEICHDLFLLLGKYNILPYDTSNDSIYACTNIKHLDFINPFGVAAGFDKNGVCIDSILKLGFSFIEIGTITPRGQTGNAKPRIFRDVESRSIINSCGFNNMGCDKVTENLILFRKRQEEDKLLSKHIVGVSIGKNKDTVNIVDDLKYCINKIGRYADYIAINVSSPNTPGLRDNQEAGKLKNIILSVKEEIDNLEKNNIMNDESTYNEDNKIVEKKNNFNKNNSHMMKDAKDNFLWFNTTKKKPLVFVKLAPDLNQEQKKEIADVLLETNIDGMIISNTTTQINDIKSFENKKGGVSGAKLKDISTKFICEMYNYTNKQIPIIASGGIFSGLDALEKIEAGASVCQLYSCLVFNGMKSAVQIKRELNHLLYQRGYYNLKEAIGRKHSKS
Homeobox protein Hox-A13 (Mus musculus), sequence (Q62424 whole entry, looked up): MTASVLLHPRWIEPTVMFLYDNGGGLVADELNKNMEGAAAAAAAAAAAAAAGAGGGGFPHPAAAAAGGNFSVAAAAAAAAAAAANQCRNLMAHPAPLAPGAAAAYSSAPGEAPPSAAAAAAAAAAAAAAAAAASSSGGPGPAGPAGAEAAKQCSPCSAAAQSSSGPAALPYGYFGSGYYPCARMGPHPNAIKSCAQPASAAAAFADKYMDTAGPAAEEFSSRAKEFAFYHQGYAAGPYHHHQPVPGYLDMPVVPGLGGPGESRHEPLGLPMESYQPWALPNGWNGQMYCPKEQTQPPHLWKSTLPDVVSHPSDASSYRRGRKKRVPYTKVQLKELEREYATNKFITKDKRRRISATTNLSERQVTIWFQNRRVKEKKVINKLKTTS
E3 ubiquitin-protein ligase XIAP (Homo sapiens), sequence (P98170 whole entry, looked up, the tested form may be a part): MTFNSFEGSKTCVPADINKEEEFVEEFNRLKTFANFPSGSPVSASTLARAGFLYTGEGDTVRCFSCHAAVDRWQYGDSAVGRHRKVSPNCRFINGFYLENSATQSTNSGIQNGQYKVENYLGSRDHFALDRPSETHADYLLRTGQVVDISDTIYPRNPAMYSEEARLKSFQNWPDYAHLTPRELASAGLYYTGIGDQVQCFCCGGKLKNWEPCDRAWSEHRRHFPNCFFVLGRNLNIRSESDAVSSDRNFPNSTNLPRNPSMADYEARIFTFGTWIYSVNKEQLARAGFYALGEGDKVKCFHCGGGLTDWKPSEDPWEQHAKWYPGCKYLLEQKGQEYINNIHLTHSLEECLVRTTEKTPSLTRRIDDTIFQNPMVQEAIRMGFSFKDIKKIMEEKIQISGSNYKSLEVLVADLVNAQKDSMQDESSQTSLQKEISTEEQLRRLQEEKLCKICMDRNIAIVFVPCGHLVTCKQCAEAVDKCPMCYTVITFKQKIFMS

SMILES | z-score [1] | z-score [2] | z-score [3] | composite z-score [4] | z-score [5] | z-score [6] | z-score [7] | z-score [8] | z-score [9] | composite z-score [10] | composite z-score [11] | composite z-score (XIP peptide (Xip251-270)) | z-score [12] | z-score [13] | z-score [14] | z-score [15]
CN1C(=O)C2C=CC(C(O)C(C)(C)C)N(Nc3ccccc3)C2C1=O (stereo not given) | -0.376 | 0.66 (inactive) | -0.281 (inactive) | -0.702 (inactive) | 0.695 (inactive) | 0.0609 (inactive) | -0.568 (inactive) | 0.108 (inactive) | -0.444 | 0.621 | 0.127 (inactive) | 0.403 | 0.987 | -0.565 (inactive) | -0.415 (inactive) | -0.815 (inactive)
O=C(CS)NCCCCCNC(=O)[C@H]1C[C@H]2C(=O)N[C@@H](Cc3ccccc3)C(=O)N2[C@H]1c1cccc(OCCO)c1 | 0.219 | -0.525 (inactive) | 0.782 (inactive) | 0.761 (inactive) | 0.932 (inactive) | -0.572 (inactive) | 1.94 (inactive) | 1.68 (inactive) | 0.889 | 0.0585 | 0.296 (inactive) | 0.812 | 0.0332 | -2.76 (inactive) | 0.0034 (inactive) | 0.483 (inactive)
CC(C)(C)OC(=O)CC[C@@]1(C(N)=O)N=C(c2ccc(OCCCO)cc2)O[C@@H]1c1ccccc1N=[N+]=[N-] | 0.55 | -0.231 (inactive) | -0.134 (inactive) | 0.974 (inactive) | -0.18 (inactive) | 0.045 (inactive) | 0.397 (inactive) | 0.529 (inactive) | 0.288 | 0.0908 | 0.0344 (inactive) | 0.839 | -0.338 | -6.23 (inactive) | -0.244 (inactive) | -0.0977 (inactive)
O=C1OCCC=C[C@H]2OC34C=CCN(CCN5CCOCC5)C(=O)[C@H]3N(CCO)C(=O)[C@@H]4C12 (stereo not given in full) | -0.0535 | -0.663 (inactive) | -1.45 (inactive) | -1.85 (inactive) | 0.0962 (inactive) | -0.249 (inactive) | -1.14 (inactive) | -0.99 (inactive) | -0.6 | 0.0264 | 0.134 (inactive) | 0.0053 | 0.0863 | -5.81 (inactive) | -0.492 (inactive) | -0.757 (inactive)
CCOC1=C2C(c3ccc(C)cc3)N(S(=O)(=O)c3ccc(C)cc3)CC2n2c(=O)n(-c3ccccc3)c(=O)n2C1 (stereo not given) | -0.994 | 1.21 (inactive) | -0.932 (inactive) | -2.05 (inactive) | -0.172 (inactive) | 0.135 (inactive) | -0.15 (inactive) | 0.717 (inactive) | -0.774 | 0.199 | 0.346 (inactive) | 0.846 | -0.102 | -0.865 (inactive) | -0.562 (inactive) | 0.0267 (inactive)
NC(=O)NCC#Cc1ccc2c(c1)[C@]1(C(=O)N2)[C@H](C(=O)NC[C@H](O)c2ccccc2)[C@H]2C(=O)O[C@H](c3ccccc3)[C@H](c3ccccc3)N2[C@@H]1c1ccccc1OCCO | 0.217 | 0.328 (inactive) | 0.56 (inactive) | 0.833 (inactive) | 1.08 (inactive) | 0.915 (inactive) | 1.01 (inactive) | 0.0227 (inactive) | 0.225 | 0.0864 | 0.635 (inactive) | 0.799 | -1.32 | -3.41 (inactive) | -0.228 (inactive) | -0.374 (inactive)
COCCCNC(=O)[C@@]1(Cc2ccccc2I)c2ccccc2C(=O)N(Cc2ccccc2)[C@H]1c1ccc(CO)cc1 | 0.348 | 0.346 (inactive) | 1.01 (inactive) | 1.17 (inactive) | -0.205 (inactive) | 2.28 (inactive) | 0.322 (inactive) | -0.15 (inactive) | 1.5 | -0.193 | 0.433 (inactive) | 0.736 | -1.04 | -4.39 (inactive) | -0.0143 (inactive) | 0.371 (inactive)
O=C(NCC(F)(F)F)[C@@H]1c2ccccc2C(=O)N(Cc2ccccc2)[C@H]1c1ccc(CO)cc1 | -0.699 | -0.0657 (inactive) | -0.294 (inactive) | -1.09 (inactive) | -0.0654 (inactive) | 0.0566 (inactive) | 0.126 (inactive) | 0.606 (inactive) | 0.368 | -0.239 | 0.377 (inactive) | -0.396 | -0.778 | -1.25 (inactive) | -0.571 (inactive) | -0.801 (inactive)
COCCCNC(=O)[C@@]1(C)c2ccccc2C(=O)N(Cc2ccccc2)[C@H]1c1ccc(CO)cc1 | -0.0127 | -0.552 (inactive) | 0.392 (inactive) | -0.121 (inactive) | 0.745 (inactive) | -0.755 (inactive) | -0.157 (inactive) | -0.275 (inactive) | -0.153 | -0.0304 | 0.132 (inactive) | 0.947 | -1.35 | -1.86 (inactive) | -0.258 (inactive) | -0.432 (inactive)
C=CCC(OC(C)=O)[C@@H]1[C@@H](N(Cc2ccc(-c3ccccc3)cc2)C(=O)c2ccc(C)cc2)c2cc(OCCCO)ccc2N1C(=O)Cc1ccc(OC)cc1 (stereo not given in full) | 0.989 | -0.397 (inactive) | 1.02 (inactive) | -1.17 (inactive) | -0.312 (inactive) | -1.65 (inactive) | -0.104 (inactive) | 0.393 (inactive) | 0.72 | -0.165 | 0.0129 (inactive) | 0.703 | -1.18 | -0.664 (inactive) | -0.793 (inactive) | -0.677 (inactive)

Source: PubChem BioAssay
